# What was measured:
# [1] = target: Sphingosine kinase 1 (Homo sapiens) (UniProt Q9NYA1); conditions: at 1 µM;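 further: mean SPHK1 inhibition value reported from the GSK PKIS kinase panel screen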
# [2] = target: T1, Sphingosine kinase 2 (Homo sapiens) (UniProt Q9NRA0); conditions: at 0.1 µM
# T1 sequence (whole entry): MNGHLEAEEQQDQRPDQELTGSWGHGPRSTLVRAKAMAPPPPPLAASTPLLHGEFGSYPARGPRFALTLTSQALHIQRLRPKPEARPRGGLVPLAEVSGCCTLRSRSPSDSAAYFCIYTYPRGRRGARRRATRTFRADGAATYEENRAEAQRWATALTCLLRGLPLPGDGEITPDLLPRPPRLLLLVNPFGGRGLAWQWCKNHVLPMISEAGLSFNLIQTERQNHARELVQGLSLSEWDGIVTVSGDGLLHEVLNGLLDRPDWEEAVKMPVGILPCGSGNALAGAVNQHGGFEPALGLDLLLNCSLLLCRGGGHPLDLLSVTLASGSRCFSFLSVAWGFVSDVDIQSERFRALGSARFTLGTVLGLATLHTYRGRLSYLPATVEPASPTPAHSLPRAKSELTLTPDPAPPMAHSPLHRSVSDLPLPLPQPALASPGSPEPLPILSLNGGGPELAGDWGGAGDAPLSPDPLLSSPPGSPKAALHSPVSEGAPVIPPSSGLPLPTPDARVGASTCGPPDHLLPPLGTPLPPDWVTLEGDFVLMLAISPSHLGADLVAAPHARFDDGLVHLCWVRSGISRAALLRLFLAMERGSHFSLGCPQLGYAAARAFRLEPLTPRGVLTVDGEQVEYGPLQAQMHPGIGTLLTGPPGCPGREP
# [3] = target: T1, Sphingosine kinase 2 (Homo sapiens); conditions: at 1 µM
# [4] = target: Casein kinase II subunit alpha (Homo sapiens) (UniProt P68400); conditions: at 0.1 µM
# [5] = target: Casein kinase II subunit alpha (Homo sapiens) (UniProt P68400); conditions: at 1 µM
# [6] = target: T2, Inhibitor of nuclear factor kappa-B kinase subunit alpha (Homo sapiens) (UniProt O15111); conditions: at 0.1 µM
# T2 sequence (whole entry): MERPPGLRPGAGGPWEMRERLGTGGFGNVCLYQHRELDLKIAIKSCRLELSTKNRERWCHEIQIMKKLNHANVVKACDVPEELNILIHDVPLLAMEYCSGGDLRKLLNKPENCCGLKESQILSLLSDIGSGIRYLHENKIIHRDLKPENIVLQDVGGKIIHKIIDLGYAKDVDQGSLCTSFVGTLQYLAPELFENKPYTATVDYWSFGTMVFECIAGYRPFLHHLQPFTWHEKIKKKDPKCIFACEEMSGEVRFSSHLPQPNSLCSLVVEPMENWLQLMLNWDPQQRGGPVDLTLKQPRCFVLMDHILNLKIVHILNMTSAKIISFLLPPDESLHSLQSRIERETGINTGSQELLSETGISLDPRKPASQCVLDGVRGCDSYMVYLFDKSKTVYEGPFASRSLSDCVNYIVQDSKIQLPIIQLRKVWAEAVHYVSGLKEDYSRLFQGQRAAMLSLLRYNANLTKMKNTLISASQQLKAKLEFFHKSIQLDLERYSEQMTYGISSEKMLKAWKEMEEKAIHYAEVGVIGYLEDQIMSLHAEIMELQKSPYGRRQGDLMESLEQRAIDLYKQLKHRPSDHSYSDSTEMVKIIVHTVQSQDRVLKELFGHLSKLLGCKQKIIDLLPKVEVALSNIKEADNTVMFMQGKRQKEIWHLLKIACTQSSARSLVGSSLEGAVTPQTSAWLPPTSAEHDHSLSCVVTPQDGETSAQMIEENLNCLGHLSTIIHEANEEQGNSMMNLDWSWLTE
# [7] = target: T2, Inhibitor of nuclear factor kappa-B kinase subunit alpha (Homo sapiens); conditions: at 1 µM
# [8] = target: T3, Inhibitor of nuclear factor kappa-B kinase subunit beta (Homo sapiens) (UniProt O14920); conditions: at 0.1 µM
# T3 sequence (whole entry): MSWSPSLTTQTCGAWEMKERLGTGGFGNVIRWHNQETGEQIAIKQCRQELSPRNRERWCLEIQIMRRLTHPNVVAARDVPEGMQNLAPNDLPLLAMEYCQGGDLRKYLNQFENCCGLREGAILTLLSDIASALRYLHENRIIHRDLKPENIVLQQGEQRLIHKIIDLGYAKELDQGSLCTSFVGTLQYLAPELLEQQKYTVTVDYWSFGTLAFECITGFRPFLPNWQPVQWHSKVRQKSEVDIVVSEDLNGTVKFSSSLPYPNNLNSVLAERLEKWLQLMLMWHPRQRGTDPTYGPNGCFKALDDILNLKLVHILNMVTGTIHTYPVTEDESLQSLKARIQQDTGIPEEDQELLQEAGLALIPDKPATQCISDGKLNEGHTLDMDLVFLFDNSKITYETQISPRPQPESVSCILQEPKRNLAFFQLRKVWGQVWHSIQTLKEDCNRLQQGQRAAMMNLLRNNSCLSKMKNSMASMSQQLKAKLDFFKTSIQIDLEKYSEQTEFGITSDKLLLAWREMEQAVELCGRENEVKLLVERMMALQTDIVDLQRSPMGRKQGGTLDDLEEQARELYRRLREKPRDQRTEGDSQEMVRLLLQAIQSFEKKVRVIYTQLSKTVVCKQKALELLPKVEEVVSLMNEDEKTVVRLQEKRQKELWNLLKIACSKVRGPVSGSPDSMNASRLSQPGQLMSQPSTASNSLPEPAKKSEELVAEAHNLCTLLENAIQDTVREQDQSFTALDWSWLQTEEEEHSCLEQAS
# [9] = target: T3, Inhibitor of nuclear factor kappa-B kinase subunit beta (Homo sapiens); conditions: at 1 µM
# [10] = target: T4, Inhibitor of nuclear factor kappa-B kinase subunit epsilon (Homo sapiens) (UniProt Q14164); conditions: at 0.1 µM;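 further: mean inhibition of IKKε reported, from the GSK PKIS dataset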
# T4 sequence (whole entry): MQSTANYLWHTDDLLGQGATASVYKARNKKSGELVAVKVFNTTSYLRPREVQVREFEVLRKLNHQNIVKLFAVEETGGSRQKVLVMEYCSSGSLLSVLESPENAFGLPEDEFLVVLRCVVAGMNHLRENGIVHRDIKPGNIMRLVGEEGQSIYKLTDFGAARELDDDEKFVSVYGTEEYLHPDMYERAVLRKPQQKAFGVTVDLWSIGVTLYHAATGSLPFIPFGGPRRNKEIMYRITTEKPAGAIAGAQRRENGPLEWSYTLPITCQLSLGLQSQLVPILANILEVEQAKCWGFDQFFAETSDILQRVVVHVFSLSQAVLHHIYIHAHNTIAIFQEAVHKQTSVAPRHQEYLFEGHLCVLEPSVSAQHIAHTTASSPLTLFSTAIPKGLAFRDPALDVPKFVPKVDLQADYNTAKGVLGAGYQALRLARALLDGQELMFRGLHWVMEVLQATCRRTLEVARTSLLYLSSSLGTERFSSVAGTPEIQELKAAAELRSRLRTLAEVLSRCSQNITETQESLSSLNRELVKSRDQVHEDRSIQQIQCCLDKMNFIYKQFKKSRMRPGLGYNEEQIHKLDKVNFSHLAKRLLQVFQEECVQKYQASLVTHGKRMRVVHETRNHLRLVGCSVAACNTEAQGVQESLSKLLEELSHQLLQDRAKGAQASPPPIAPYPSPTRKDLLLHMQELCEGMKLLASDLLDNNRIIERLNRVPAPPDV
# Casein kinase II subunit alpha (Homo sapiens), sequence (P68400 whole entry, looked up): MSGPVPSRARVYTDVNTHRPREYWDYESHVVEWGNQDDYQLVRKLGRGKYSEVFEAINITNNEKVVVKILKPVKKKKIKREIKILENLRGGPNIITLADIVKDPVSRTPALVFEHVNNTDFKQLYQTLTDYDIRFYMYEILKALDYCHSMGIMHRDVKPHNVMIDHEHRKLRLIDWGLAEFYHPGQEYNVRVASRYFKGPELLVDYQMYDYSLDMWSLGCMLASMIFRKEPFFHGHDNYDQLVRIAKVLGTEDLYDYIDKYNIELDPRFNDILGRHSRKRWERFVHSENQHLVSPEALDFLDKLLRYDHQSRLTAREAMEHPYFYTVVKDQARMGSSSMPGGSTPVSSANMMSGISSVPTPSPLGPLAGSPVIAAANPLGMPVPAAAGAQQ
# Sphingosine kinase 1 (Homo sapiens), sequence (Q9NYA1 whole entry): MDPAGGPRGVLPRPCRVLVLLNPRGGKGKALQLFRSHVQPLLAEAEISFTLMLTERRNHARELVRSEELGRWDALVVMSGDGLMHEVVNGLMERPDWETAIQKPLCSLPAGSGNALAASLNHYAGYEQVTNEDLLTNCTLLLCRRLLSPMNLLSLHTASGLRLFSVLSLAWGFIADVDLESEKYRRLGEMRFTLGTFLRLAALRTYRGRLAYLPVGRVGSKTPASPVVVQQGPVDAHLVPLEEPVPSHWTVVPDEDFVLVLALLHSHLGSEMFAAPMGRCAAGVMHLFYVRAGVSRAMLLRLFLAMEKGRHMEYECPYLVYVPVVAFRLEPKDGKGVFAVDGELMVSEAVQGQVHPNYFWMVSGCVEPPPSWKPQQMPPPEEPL
compound,measurement,setting,value
Cc1ccc(C(=O)NC2CCC2)cc1-c1ccc(C(=O)NCC2CC2)cc1,inhibition,[1],-2.08%
same,inhibition,[2],0.15%
same,inhibition,[3],-0.32%
same,inhibition,[4],0.14%
same,inhibition,[5],-0.02%
same,inhibition,[6],5.36%
same,inhibition,[7],2.23%
same,inhibition,[8],3.94%
same,inhibition,[9],0.66%
same,inhibition,[10],3.52%

# Reference: ChEMBL document CHEMBL1961873, “Compounds: GSK PKIS; Assays: Nanosyn kinase panel” (2012)
